Data reported in PubChem BioAssay (NCATS).
Records with an inconclusive call do not appear. Activity calls are given as the source filed them. Unless noted, the call rests on the fitted dose curve; in most records, active means well fitted cell-killing curve with a large enough effect; inconclusive means small, poorly fitted or top-dose-only effect; inactive means flat fitted curve, though single readings scatter.

Key:
[1] = Cell Viability - LYMP2-025 (AID 976);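 further: series mostly up to about 92 µM; plate controls were DMSO only for no effect and tetraoctylammonium bromide control for full effect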
In short: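 Seed 2500 LYMP2-025 cells/well; 5 hr at 37 C; add compound; 24 hr at 37 C; add CellTiter-Glo; 30 min RT; read luminescence. AC50 from Hill-modelled concentration-response.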

[2] = Cell Viability - LYMP2-002 (AID 977);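 further: series mostly up to about 92 µM; plate controls were DMSO only for no effect and 92 µM tetraoctylammonium bromide for full effect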
In short: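 Luminescent ATP readout (CellTiter-Glo, 30 min room temperature) after 24 h compound exposure at 37 C of a human lymphoblastoid line, 2500 cells/well. AC50 values derived by standard Hill fitting of qHTS concentration-response data.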

[3] = Cell Viability - LYMP2-006 (AID 978); further: series mostly up to about 92 µM; on the % scale 0 is the no-effect control and ±100 the full control effect; nearly all actives have a fitted effect of over 60% in size
In short: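 Cells are seeded at 2500 per well and rested 5 hr at 37 C. Compounds are added across a concentration series for 24 hr at 37 C, after which ATP is quantified by luciferase luminescence.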

[4] = Cell Viability - LYMP2-007 (AID 979);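 further: cells exposed to compound for 24 h before reading; 0% = DMSO only and the negative end = 92 µM tetraoctylammonium bromide; nearly all actives have a fitted effect of over 60% in size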
In short: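 Luminescent ATP signal (CellTiter-Glo) serves as the viability read-out after 24 hr compound treatment of lymphoblastoid cells in complete medium at 37 C. Concentration-response data were fitted to the Hill equation to give AC50 values.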

[5] = Cell Viability - LYMP2-008 (AID 980); further: on the % scale 0 is the no-effect control and ±100 the full control effect; nearly all actives have a fitted effect of over 60% in size
In short: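 qHTS, human lymphoblastoid line, 2500 cells/well; 5 hr preincubation, 24 hr compound, 37 C. CellTiter-Glo ATP luminescence. AC50 via Hill equation. Tetraoctylammonium bromide positive control.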

[6] = Cell Viability - LYMP2-010 (AID 981); further: on the % scale 0 is the no-effect control and ±100 the full control effect; nearly all actives have a fitted effect of over 55% in size
In short: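 Luminescent ATP signal (CellTiter-Glo) served as the viability read-out. Cells of the human lymphoblastoid line were treated with compound over a concentration range for 24 hours at 37 C, and AC50 values came from Hill-equation modeling.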

[7] = Cell Viability - LYMP2-012 (AID 982);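 further: cellular ATP by luciferase luminescence where a drop means cytotoxicity; cells exposed to compound for one day before reading; 0% = DMSO only and full loss = 92 µM tetraoctylammonium bromide; nearly all actives have a fitted effect of over 55% in size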
[8] = Cell Viability - LYMP2-014 (AID 983);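 further: series mostly up to about 92 µM; plate controls were DMSO only for no effect and 92 µM tetraoctylammonium bromide for full effect; nearly all actives have a fitted effect of over 50% in size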
In short: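 Luminescent ATP signal (CellTiter-Glo, 30 min at room temperature) serves as the viability read-out after 24 hr compound exposure at 37 C. Cells were seeded at 2500 per well and settled 5 hr beforehand.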

[9] = Cell Viability - LYMP2-016 (AID 984); further: on the % scale 0 is the no-effect control and ±100 the full control effect; nearly all actives have a fitted effect of over 55% in size
In short: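 Cells were seeded at 2500 per well and rested 5 hr before a 24 hr compound exposure at 37 C. Viability was then gauged as cellular ATP by luciferase luminescence, with AC50 values fitted to the Hill equation.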

[10] = Cell Viability - LYMP2-018 (AID 985);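 further: plate controls were DMSO only for no effect and tetraoctylammonium bromide at 92 µM for full effect; nearly all actives have a fitted effect of over 50% in size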
In short: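 Luminescent ATP signal (CellTiter-Glo, read after 30 min at room temperature) reports viable cells after 24 hr compound treatment at 37 C. Concentration-response data were fitted to the standard Hill equation for AC50.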

[11] = Cell Viability - LYMP2-020 (AID 986);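 further: series mostly up to about 92 µM; plate controls were DMSO only for no effect and tetraoctylammonium bromide at 92 µM for full effect; nearly all actives have a fitted effect of over 55% in size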
In short: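 Luminescent ATP signal (CellTiter-Glo, 30 min at room temperature) is the read-out after 24 h compound treatment of lymphoblastoid cells at 37 C. AC50 values come from Hill-equation fits across concentrations.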

[12] = Cell Viability - LYMP2-022 (AID 987)
In short: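 qHTS: human lymphoblastoid cells 2500/well; 5 hr 37 C; cpd added; 24 hr 37 C; CellTiter-Glo, 30 min RT; luminescence. AC50 via Hill fit; tetraoctylammonium bromide positive ctrl.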

[13] = Cell Viability - LYMP2-024 (AID 988);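 further: plate controls were DMSO only for no effect and 92 µM tetraoctylammonium bromide for full effect; nearly all actives have a fitted effect of over 60% in size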
In short: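 Steps: seed 2500 cells/well, 5 hr 37 C; add compound, 24 hr 37 C; add CellTiter-Glo, 30 min room temperature; read luminescence. AC50 derived by Hill modelling of concentration-dependent ATP loss.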

[14] = Cell Viability - LYMP2-026 (AID 989); further: on the % scale 0 is the no-effect control and ±100 the full control effect; nearly all actives have a fitted effect of over 50% in size
In short: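 Luminescent ATP signal (CellTiter-Glo, 30 min room temperature) measures viable lymphoblastoid cells after 24 hr compound treatment at 37 C. Decreased ATP reflects acute toxicity; AC50 values come from Hill-equation modeling.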

[15] = Cell Viability - LYMP1-002 - Assay at 24 hr (AID 993); further: on the % scale 0 is the no-effect control and ±100 the full control effect
In short: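 Cells plated 2500/well, 5 hr 37 C; compounds added, 24 hr 37 C; CellTiter-Glo added, 30 min RT; luminescence read. Tetraoctylammonium bromide positive control. Hill-equation AC50.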

[16] = Cell Viability - LYMP1-002 - Assay at 40 hr (AID 994)
In short: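 Luminescent ATP signal served as the viability readout, with decreases taken as toxicity. Cells were treated with compounds across a concentration range for 40 hours at 37 C, and AC50 values came from standard Hill modeling.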

[17] = qHTS Assay for Identification of Small Molecule Inducers of Hypoxia Response (AID 2120; active means well fitted curve in the direction sought with a large enough effect in the signal ratio, with a control signal flat, not every such curve was filed as active; the % refers to the signal ratio; further: 0% is about no effect)
In short: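 ME-180 HRE-bla cells plated in Opti-MEM/0.5% dialyzed FBS, rested 4-5 h, then dosed with compound titrations by pin tool. After 17 h at 37 degrees C, CCF4 dye loaded 2.5 h at RT; 460/530 nm ratio gave %Activity and AC50.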

[18] = target: Estrogen receptor (Homo sapiens) (UniProt P03372); test: qHTS assay for small molecule antagonists of estrogen receptor alpha signaling (AID 588513; active means well fitted curve in the direction sought with a large enough effect in the signal ratio, with a control signal flat, not every such curve was filed as active; the % refers to the signal ratio; further: on the % scale 0 is the no-effect control and ±100 the full control effect)
Sequence of Estrogen receptor (Homo sapiens) (P03372 whole entry, looked up): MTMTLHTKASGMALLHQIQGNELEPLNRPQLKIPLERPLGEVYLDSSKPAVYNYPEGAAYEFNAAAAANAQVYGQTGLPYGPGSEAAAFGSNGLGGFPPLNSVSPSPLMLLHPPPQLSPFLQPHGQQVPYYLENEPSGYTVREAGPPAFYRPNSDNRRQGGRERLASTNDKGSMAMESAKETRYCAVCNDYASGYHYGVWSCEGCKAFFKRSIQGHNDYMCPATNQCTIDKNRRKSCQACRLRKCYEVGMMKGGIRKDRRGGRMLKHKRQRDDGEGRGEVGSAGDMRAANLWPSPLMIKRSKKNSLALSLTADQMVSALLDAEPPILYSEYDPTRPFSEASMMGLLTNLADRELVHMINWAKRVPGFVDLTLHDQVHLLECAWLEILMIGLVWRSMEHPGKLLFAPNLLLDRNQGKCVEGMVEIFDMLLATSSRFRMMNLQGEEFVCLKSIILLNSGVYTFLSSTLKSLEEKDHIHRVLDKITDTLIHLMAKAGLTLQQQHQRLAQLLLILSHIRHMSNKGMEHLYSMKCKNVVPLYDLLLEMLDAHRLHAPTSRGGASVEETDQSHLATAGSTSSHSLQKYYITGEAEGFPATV
In short: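 Fluorescence from CCF4 substrate after 2 h at room temperature gave reporter activity; cells had been exposed to compound and 0.5nM 17-beta-estradiol for 18 h at 37 C. Hill-equation fitting yielded IC50 and maximal response.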

[19] = target: Androgen receptor (Homo sapiens) (UniProt P10275); test: qHTS assay for small molecule agonists of androgen receptor signaling (AID 588515; active means well fitted curve in the direction sought with a large enough effect in the signal ratio, with a control signal flat; the % refers to the signal ratio; further: on the % scale 0 is the no-effect control and ±100 the full control effect); conditions: AR-UAS-bla HEK293, beta-lactamase ratio, agonist 16 h; active compounds read high
Sequence of Androgen receptor (Homo sapiens) (P10275 whole entry, looked up): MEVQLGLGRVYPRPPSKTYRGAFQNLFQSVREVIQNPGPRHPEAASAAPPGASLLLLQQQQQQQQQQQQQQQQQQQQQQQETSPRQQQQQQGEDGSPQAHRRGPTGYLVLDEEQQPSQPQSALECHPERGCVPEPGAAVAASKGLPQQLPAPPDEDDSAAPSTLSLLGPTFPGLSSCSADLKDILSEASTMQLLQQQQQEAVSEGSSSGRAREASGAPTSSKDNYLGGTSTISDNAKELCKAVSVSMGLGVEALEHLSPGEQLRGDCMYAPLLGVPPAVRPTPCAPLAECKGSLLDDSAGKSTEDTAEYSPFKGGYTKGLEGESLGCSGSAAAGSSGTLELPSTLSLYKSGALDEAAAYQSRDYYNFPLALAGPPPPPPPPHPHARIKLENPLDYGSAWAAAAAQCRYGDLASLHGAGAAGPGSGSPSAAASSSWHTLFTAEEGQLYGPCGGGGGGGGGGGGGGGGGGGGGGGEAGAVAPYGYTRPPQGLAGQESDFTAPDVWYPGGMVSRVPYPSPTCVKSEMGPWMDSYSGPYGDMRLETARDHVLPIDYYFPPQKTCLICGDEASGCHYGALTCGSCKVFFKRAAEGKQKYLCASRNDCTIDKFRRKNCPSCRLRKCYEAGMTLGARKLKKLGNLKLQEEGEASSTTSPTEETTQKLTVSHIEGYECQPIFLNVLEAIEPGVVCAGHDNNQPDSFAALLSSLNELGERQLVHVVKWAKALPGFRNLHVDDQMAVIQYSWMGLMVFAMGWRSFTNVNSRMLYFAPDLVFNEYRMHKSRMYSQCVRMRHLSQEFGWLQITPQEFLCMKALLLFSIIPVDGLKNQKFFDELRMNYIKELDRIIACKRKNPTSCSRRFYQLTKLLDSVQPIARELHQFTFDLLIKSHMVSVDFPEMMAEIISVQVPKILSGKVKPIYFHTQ
In short: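 EC50 and efficacy came from Hill fits of titrations (up to 92 uM) normalized to 30 nM R1881 as 100% and DMSO as 0%. Compound exposure was 16 h at 37 C on AR-UAS-bla HEK293 cells, with a 405/460/530 nm CCF4 fluorescence read.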

[20] = target: Estrogen receptor (Homo sapiens) (UniProt P03372); test: qHTS assay for small molecule agonists of estrogen receptor alpha signaling (AID 588514; calls by dose curve;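 further: 0% = vehicle only and 100% = reference agonist; nearly all actives have a fitted effect of over 70% in size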)
In short: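 Cells were plated at 5000/well, incubated 4 hrs at 37 C, dosed with compound titration series, incubated 18 hrs at 37 C, loaded with CCF4 dye for 2 hrs at RT, then fluorescence was read.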

Nc1cc([N+](=O)[O-])ccc1C(=O)O
inactive: Potency [1] | Potency [2] | Potency [3] | Potency [4] | Potency [5] | Potency [6] | Potency [7] | Potency [8] | Potency [9] | Potency [10] | Potency [11] | Potency [12] | Potency [13] | outcome [14] | Potency [15] | Potency [16] | outcome [17] | outcome [18]

CCCCN(CCO)CCCC
inactive: Potency [1] | Potency [2] | Potency [3] | Potency [4] | Potency [5] | Potency [6] | Potency [7] | Potency [8] | Potency [9] | Potency [11] | Potency [12] | Potency [13] | outcome [14] | Potency [15] | Potency [16] | outcome [17] | outcome [18]

O=C(O)c1ccc(Cl)cc1Cl
inactive: Potency [1] | Potency [2] | Potency [3] | Potency [4] | Potency [5] | Potency [6] | Potency [7] | Potency [8] | Potency [9] | Potency [10] | Potency [11] | outcome [14] | Potency [15] | Potency [16] | outcome [17] | outcome [18]

CCCCC(CC)COCC1CO1 (stereo unspecified)
inactive: Potency [1] | Potency [2] | Potency [3] | Potency [4] | Potency [5] | Potency [6] | Potency [7] | Potency [8] | Potency [10] | Potency [11] | Potency [12] | Potency [13] | outcome [14] | Potency [15] | Potency [16] | outcome [17] | outcome [18]

C=C(C)C(N)=O
inactive: Potency [1] | Potency [2] | Potency [3] | Potency [4] | Potency [5] | Potency [6] | Potency [7] | Potency [8] | Potency [9] | Potency [11] | Potency [12] | Potency [13] | outcome [14] | Potency [15] | Potency [16] | outcome [17] | outcome [18]

O=Cc1ccc(CO)o1
inactive: Potency [1] | Potency [2] | Potency [3] | Potency [4] | Potency [6] | Potency [7] | Potency [8] | Potency [9] | Potency [10] | Potency [11] | Potency [12] | Potency [13] | outcome [14] | Potency [15] | Potency [16] | outcome [17] | outcome [18]

NC(=O)c1cccc([N+](=O)[O-])c1
inactive: Potency [1] | Potency [2] | Potency [3] | Potency [4] | Potency [6] | Potency [7] | Potency [8] | Potency [9] | Potency [10] | Potency [11] | Potency [12] | Potency [13] | outcome [14] | Potency [15] | Potency [16] | outcome [17] | outcome [18] | activation [19] 2.01%

C1COC1
inactive: Potency [1] | Potency [2] | Potency [3] | Potency [4] | Potency [5] | Potency [6] | Potency [7] | Potency [8] | Potency [9] | Potency [11] | Potency [12] | outcome [14] | Potency [15] | Potency [16] | outcome [17] | Potency [20] | activation [19] -10.3%

Cc1ccc2nc(-c3ccc(N)cc3)sc2c1S(=O)(=O)O
inactive: Potency [1] | Potency [2] | Potency [3] | Potency [4] | Potency [6] | Potency [7] | Potency [8] | Potency [10] | Potency [11] | Potency [12] | Potency [13] | outcome [14] | Potency [16] | outcome [17] | outcome [18]

Cc1cc(C(=O)O)ccc1[N+](=O)[O-]
inactive: Potency [1] | Potency [2] | Potency [3] | Potency [5] | Potency [6] | Potency [7] | Potency [8] | Potency [9] | Potency [10] | Potency [11] | Potency [12] | Potency [13] | outcome [14] | Potency [15] | Potency [16] | outcome [17] | outcome [18]

CCCCCCC(=O)O
inactive: Potency [1] | Potency [2] | Potency [3] | Potency [4] | Potency [5] | Potency [6] | Potency [7] | Potency [8] | Potency [9] | Potency [10] | Potency [11] | Potency [12] | Potency [13] | outcome [14] | Potency [16] | outcome [17] | outcome [18]

CCOC(=O)OCC
inactive: Potency [1] | Potency [2] | Potency [3] | Potency [5] | Potency [6] | Potency [7] | Potency [8] | Potency [10] | Potency [11] | Potency [12] | Potency [13] | outcome [14] | Potency [15] | outcome [17] | Potency [20]

Nc1cccc(S(=O)(=O)O)c1
inactive: Potency [1] | Potency [2] | Potency [3] | Potency [4] | Potency [5] | Potency [6] | Potency [7] | Potency [8] | Potency [9] | Potency [10] | Potency [11] | Potency [12] | Potency [13] | outcome [14] | Potency [15] | Potency [16] | outcome [17] | activation [19] 6.82%

CCCC(C)CO (stereo unspecified)
inactive: Potency [1] | Potency [2] | Potency [3] | Potency [4] | Potency [5] | Potency [6] | Potency [7] | Potency [8] | Potency [9] | Potency [10] | Potency [11] | Potency [12] | outcome [14] | Potency [15] | Potency [16] | outcome [17] | activation [19] -5.4%
